tim10-1 inh = inhibits growth of tim10-1 mutant yeast | S. cerevisiae tim10-1 ts strain growth, BacTiter-Glo, 24 h | inhibition, % at 20 µM | hit rate 2.2% among 330,000;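 active = inhibition of at least 40%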;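 note: mutant grown at 25 °C; 0% = DMSO wells with yeast and 100% = wells holding no yeast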
TIM10 inh = growth inhibitors of TIM10 yeast strain. hit rate 1.4% among 330,000. inhibition, % at 10 µM. S. cerevisiae TIM10 strain growth, BacTiter-Glo luminescence, 24 h;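 active = inhibition of 40% or more at the single tested concentration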;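 note: wild-type TIM10 isogenic control strain grown at permissive 25 °C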
PfHsp90 set2 = reduces growth (ATP signal) of yeast expressing P. falciparum Hsp90. inhibition, % at 9.4 µM. hit rate 0.32% among 310,000. S. cerevisiae expressing PfHsp90, BacTiter-Glo ATP, 48 h; yeast lacking PDR1 and PDR3 efflux regulators. AID 504621;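 active = every replicate shows inhibition above about 80%, whatever the replicate mean, limit read from the data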;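 note: 0% = DMSO neutral controls and 100% = 20 µM radicicol positive controls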
tim23-1 inh = growth inhibitors of tim23-1 mutant yeast; S. cerevisiae tim23-1 growth, BacTiter-Glo luminescence, 24 h; inhibition, % at 20 µM; hit rate 1.3% among 330,000; AID 463212;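 active = growth inhibition of the mutant yeast at or above 50%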;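 note: temperature-sensitive mutant grown at 25 °C; plate controls were DMSO-treated mutant yeast for no effect and medium wells lacking yeast for full effect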
SKKanGAS inh = inhibitors of SKKanGAS S. pyogenes growth in kanamycin (SK-promoter or general growth effect); BacTiter-Glo, 6 h; inhibition, % at 7.5 µM; hit rate 1.3% among 300,000; AID 1662;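 active = mean replicate score, as percent of positive control median, at least 50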;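 note: strain carries kanamycin resistance gene driven by streptokinase promoter and grows in 40 µg/ml kanamycin; loss of luminescence reflects streptokinase promoter inhibition or plain growth inhibition; 0% = median of DMSO wells and 100% = positive control at its reference dose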
ATG4B inh = blocks human ATG4B protease cleavage of LC3 substrate; ATG4B cleavage of LC3-PLA2, NBD-HPC fluorescence, 1 h; inhibition, % at 8.33 µM; hit rate 0.51% among 340,000; AID 504462; in the data active = inhibition above about 40%
Target sequence (Q9Y4P1 whole entry, looked up): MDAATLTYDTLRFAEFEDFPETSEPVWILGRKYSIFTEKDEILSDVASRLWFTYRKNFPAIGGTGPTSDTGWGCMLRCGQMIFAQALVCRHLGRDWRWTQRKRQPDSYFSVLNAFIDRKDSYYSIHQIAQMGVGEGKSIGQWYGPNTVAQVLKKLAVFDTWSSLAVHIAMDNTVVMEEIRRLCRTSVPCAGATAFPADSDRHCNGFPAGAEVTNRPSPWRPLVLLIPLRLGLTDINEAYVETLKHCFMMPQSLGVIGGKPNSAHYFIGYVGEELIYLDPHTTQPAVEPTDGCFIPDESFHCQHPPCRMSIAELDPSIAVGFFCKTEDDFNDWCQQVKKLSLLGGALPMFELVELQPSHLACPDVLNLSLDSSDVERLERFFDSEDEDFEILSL
ATG4B conf = confirmation of human ATG4B inhibitors; shares compounds with ATG4B inh; ATG4B protease fluorescent substrate cleavage assay; inhibition, % at 8.33 µM; hit rate 92% among 320; AID 504757; in the data active = inhibition above about 39%
PLA2 counter = inhibits human PLA2, flagging false ATG4B inhibitors; purified PLA2, NBD-C6-HPC fluorescence, 45 min; AID 588402; hit rate 66% among 1,600; shares compounds with ATG4B inh; inhibition, % at 8.33 µM; in the data active = inhibition above about 50%
The depositor's hits bear a star; / = no result shown; ! = not active in a repeat. This is a sample that favours compounds with a hit; in the whole collection about 4.7% have one here.

SMILES	tim10-1 inh	TIM10 inh	PfHsp90 set2	tim23-1 inh	SKKanGAS inh	ATG4B inh	PLA2 counter	others
CCOc1ccc(-c2nc3n(c(=O)c2C#N)CCS3)cc1	31	22	3	-15	23	-12	/
CCN(CC)CCNC(=O)c1ccc2c(c1)NC(=O)c1ccccc1S2	2	11	-5	2	5	4	/
CN(C)c1ccnc(Oc2ccc(C(C)(C)C)cc2)c1C#N	17	19	-8	27	-2	75*	80*
COc1ccccc1OCC(=O)NC1CCCc2ccccc21 (stereo unspecified)	-10	16	16	23	4	-2	/
Cc1cc(C)c2c(C)c(C(=O)Nc3c(C)n(C)n(-c4ccccc4)c3=O)oc2c1	-16	-5	10	3	-5	71*	69*
Cc1cccc(C)c1NC(=O)CN1C(=O)S/C(=C\c2cccn2-c2cccc(C(=O)O)c2)C1=O	6	-2	/	-3	13	47*	49
O=S(=O)(c1ccc2nc(-c3ccccc3)[nH]c2c1)N1CCN(c2ccc(Cl)cc2)CC1	10	-1	-6	-9	19	24	/
CCN1C(=O)c2cccc3c(NC(=O)c4ccc5c(c4)OCCO5)ccc1c23	4	8	-13	17	0	-13	/
CC(C#N)Sc1nc2ccccc2c(=O)n1-c1ccccc1 (stereo unspecified)	21	6	4	29	3	47*	56*
Cc1nn(-c2ccccc2)c(N)c1N=Nc1cccc(S(=O)(=O)N2CCOCC2)c1	12	-16	28	28	4	44*	50
N#Cc1c(N)c(C(=O)c2ccc(Cl)cc2)n2c1CCC2	-7	-3	-6	-5	0	0	/
O=C(Nc1cc(S(=O)(=O)Nc2ccc(Cl)cc2)ccc1N1CCCCC1)c1ccc(F)cc1	11	17	18	6	55*	42*	28
COCCCNC(=O)c1cc(S(=O)(=O)NCCCN2CCCC2=O)ccc1Cl	-10	1	9	-5	/	-3	/
CSc1ccc(C(=S)N2CCN(C)CC2)cc1	-3	0	-1	6	9	-4	/
O=C(Nc1nnc(SCc2cccc3ccccc23)s1)C1COc2ccccc2O1 (stereo unspecified)	18	1	-10	24	26	44*	62*
CCCCCCCCCCCCCCCC[n+]1ccccc1	/	/	114*	/	/	59*!	38	ATG4B conf=39*
CCCn1c(=S)[nH]c2cc(C(=O)N3CCc4ccccc43)ccc2c1=O	9	-21	-29	-47	14	65*	39
CC(C)Cn1c(SC(C)C(=O)Nc2ccc3c(c2)OCCO3)nc2ccccc2c1=O (stereo unspecified)	/	/	9	/	12	49*	55*
O=C(N/N=C/c1ccco1)C12CC3CC(CC(C3)C1)C2	29	26	-3	24	1	-3	/
Clc1ccc(/C=N/Nc2nnc(-c3ncc[nH]3)c3ccccc23)cc1	25	21	-38	-15	3	79*	82*
Nc1ccc(N2CCCCC2)c(S(=O)(=O)Nc2ccccc2Cl)c1	18	27	0	43	12	27	/
CSc1ccccc1C(=O)Nc1ccc2c(c1)CCC2	-18	9	1	35	3	4	/
Cc1cccc2cc(C(c3nnnn3C(C)(C)C)N(Cc3ccco3)CC3CCCO3)c(=O)[nH]c12 (stereo unspecified)	22	31	/	30	7	-12	/
N#Cc1c(NC(=O)C2CC(c3ccccc3Cl)=NO2)sc2c1CCC2 (stereo unspecified)	-1	-8	0	13	-3	51*	35	ATG4B conf=63*
CS(=O)(=O)Nc1ccc(C2=NN(C(=O)C3CCCCC3)C(c3cccs3)C2)cc1 (stereo unspecified)	33	20	-42	19	83*	77*	81*
Cc1cccc(-n2cnc3cc(C(=O)N4CCc5ccccc54)ccc32)c1	21	22	-50	35	8	62*	64*
Cc1oc(-c2ccccc2F)nc1CS(=O)(=O)CC(=O)NCc1ccccc1Cl	21	12	-31	6	4	49*	67*

Bioassay records from PubChem BioAssay.
